Compounds without any hit were thinned out: in the full panel of roughly 79,000, 15% have a hit. A number with no mark means an inactive call. Calls of active or inactive are those of the source. Rule as the data show it: active = growth inhibition above about 70%; inactive = the rest.
What was measured:
[1] = NCI Yeast Anticancer Drug Screen. Data for the rad50 strain (AID 155);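 also: 0% = growth of vehicle-only cultures of the same strain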; settings: S. cerevisiae rad50 strain growth inhibition, hits give high values
Outline: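 Inhibition values express reduced yeast growth in compound-treated cultures relative to vehicle-treated controls.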

[2] = NCI Yeast Anticancer Drug Screen. Data for the mec2-1 strain (AID 157); settings: S. cerevisiae mec2-1 strain, hits give high values
Outline: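 Vehicle-treated cultures served as reference for growth inhibition of compound-exposed mec2-1 yeast.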

[3] = NCI Yeast Anticancer Drug Screen. Data for the sgs1 mgt1 strain (AID 161);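 also: 0% = growth of cultures given vehicle only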; settings: S. cerevisiae sgs1 mgt1 strain, hits give high values
Outline: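 Test agents were incubated with a DNA-repair-mutant yeast strain. Growth was then read and compared against vehicle-treated controls.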

[4] = NCI Yeast Anticancer Drug Screen. Data for the cln2 rad14 strain (AID 165);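 also: 0% = growth equal to vehicle treated cultures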; settings: S. cerevisiae cln2 rad14 strain, hits give high values
Outline: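 Each compound was tested on cln2 rad14 yeast. Inhibition of growth was calculated against vehicle-exposed controls.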

[5] = NCI Yeast Anticancer Drug Screen. Data for the bub3 strain (AID 167); settings: S. cerevisiae bub3 mutant strain, hits give high values
Outline: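 Steps: expose the mutant yeast strain to compound; grow alongside vehicle-treated cultures; measure growth; express inhibition against the vehicle cultures.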

[6] = NCI Yeast Anticancer Drug Screen. Data for the mlh1 rad18 strain (AID 175); settings: S. cerevisiae mlh1 rad18 strain growth inhibition, hits give high values
Outline: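 Vehicle-treated cultures served as the reference for growth inhibition in a yeast strain carrying DNA damage repair alterations exposed to each compound.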

[7] = at 5.0 µM (retest, dose inferred, filed as 0.5)
[8] = at 50.0 µM (retest, dose inferred, filed as 5.0)

Compound	growth inhibition [1, 7]	growth inhibition [1, 8]	growth inhibition ([1]; at 50.0 µM)	growth inhibition [2, 7]	growth inhibition [2, 8]	growth inhibition ([2]; at 50.0 µM)	growth inhibition [3, 7]	growth inhibition [3, 8]	growth inhibition ([3]; at 50.0 µM)	growth inhibition [4, 7]	growth inhibition [4, 8]	growth inhibition ([4]; at 50.0 µM)	growth inhibition [5, 7]	growth inhibition [5, 8]	growth inhibition ([5]; at 50.0 µM)	growth inhibition [6, 7]	growth inhibition [6, 8]	growth inhibition ([6]; at 50.0 µM)
C(=N\NC1=NCCN1)/c1ccc(-c2cn3cc(/C=N/NC4=NCCN4)ccc3n2)cc1	99% (active)	99% (active)	99.1% (active)	100% (active)	99% (active)	97.8% (active)	99% (active)	100% (active)	99.3% (active)	92% (active)	98% (active)	98.1% (active)	98% (active)	99% (active)	99.3% (active)	99% (active)	99% (active)	99.4% (active)
NC(=S)C(=S)N/C=C/c1nc2ccccc2[nH]c1=O	-19%	98% (active)	89.8% (active)	-25%	99% (active)	92.7% (active)	-13%	97% (active)	91.7% (active)	-11%	98% (active)	89.3% (active)	-7%	99% (active)	90.7% (active)	-6%	98% (active)	89.4% (active)
COc1cccc2c1C(=O)c1c(O)c3c(c(O)c1C2=O)CC(O)(C(C)=O)CC3OC1OC(COC(C)=O)C(OC(C)=O)C(OC(C)=O)C1OC(C)=O (configuration not stated)	5%	58%	95.5% (active)	49%	30%	97.5% (active)	3%	33%	97.8% (active)	5%	8%	97.2% (active)	2%	83% (active)	98.9% (active)	3%	59%	98% (active)
CN1c2ccccc2C(=O)NC1c1ccc([N+](=O)[O-])s1 (configuration not stated)	-9%	53%	63.5%	7%	8%	41%	-19%	32%	71.8% (active)	11%	23%	33.4%	-47%	35%	57%	-22%	63%	73.1% (active)
CCCCOS(=O)(=O)c1ccc(C)cc1	-7%	15%	9.1%	-4%	-22%	-82.3%	-8%	7%	-9.45%	1%	-15%	25.1%	-16%	-39%	-23.5%	-6%	-4%	-3.55%
CCCCCC(C1SC(=S)NC1=O)C1SC(=S)NC1=O (configuration not stated)	1%	-3%	96.8% (active)	2%	1%	93.2% (active)	5%	6%	95% (active)	-1%	-1%	83% (active)	0%	0%	97.6% (active)	0%	3%	81.8% (active)
CCCCCC(CCCCC)OC(=O)CCN(CCCCC)CCCCC	2%	81% (active)	74% (active)	6%	86% (active)	46.1%	14%	97% (active)	84% (active)	5%	75% (active)	72% (active)	1%	87% (active)	51.9%	3%	94% (active)	68.9%
CC12CC(O)C3C(CCC4CCCCC43C)C1CC/C2=N/O (configuration not stated)	47%	-10%	86.6% (active)	45%	7%	91.2% (active)	27%	1%	93.3% (active)	8%	-6%	50.8%	10%	-5%	93.9% (active)	52%	5%	94.6% (active)
CC(=O)C(C(=N)C#N)C(=O)Nc1ccccc1 (configuration not stated)	1%	10%	-6.9%	2%	-12%	-34.5%	-8%	7%	-22.7%	-14%	-2%	33.6%	6%	-2%	-44%	0%	6%	-15.2%
CCC1CCC2C3CC=C4CC(OC(C)=O)C(N)CC4(C)C3CCC12C (configuration not stated)	6%	96% (active)	93% (active)	9%	94% (active)	92.3% (active)	4%	93% (active)	89.2% (active)	45%	95% (active)	91.3% (active)	-5%	95% (active)	85.6% (active)	12%	94% (active)	91.8% (active)
CC(C)N(C(=O)C12C3C4C1C1C2C3C41I)C(C)C (configuration not stated)	16%	-6%	57.5%	-28%	19%	67.4%	44%	27%	68.5%	3%	28%	42.7%	-38%	-11%	61%	-34%	20%	73.5% (active)
Cc1ccc(Nc2nc(C)c(C(/C=C/c3ccc4c(c3)OCO4)=N/Nc3ccc([N+](=O)[O-])cc3[N+](=O)[O-])s2)c([N+](=O)[O-])c1	43%	43%	53.5%	36%	36%	69%	37%	37%	89.5% (active)	23%	23%	68.2%	33%	33%	67.7%	37%	37%	81.7% (active)
O=C(Nc1ccc(-c2cn3ccccc3n2)cc1)c1cc(Br)ccc1O	4%	15%	-21.6%	5%	7%	-28.6%	12%	9%	-13.8%	33%	-9%	39.9%	5%	6%	-24.4%	5%	13%	-29.8%
C/C(=N/O)c1ccc2c(c1)C(C)c1ccccc1-2 (configuration not stated)	-147%	-142%	35.2%	-53%	-54%	45.9%	-59%	-65%	34.5%	-60%	-66%	77.4% (active)	-62%	-54%	78.2% (active)	-113%	-103%	75% (active)
CCOc1cc2c(OCc3ccccc3)cc3c4cc(OC)c(OC)cc4c[n+](C)c3c2cc1OC	98% (active)	99% (active)	59.6%	96% (active)	99% (active)	46.2%	97% (active)	99% (active)	50.8%	97% (active)	99% (active)	55%	97% (active)	99% (active)	50.3%	97% (active)	99% (active)	50.1%
Clc1cc(Cl)c(OCCOCCI)c(Cl)c1	0%	13%	28.1%	2%	12%	9.15%	1%	11%	16.1%	1%	-25%	14.4%	10%	42%	48%	-3%	5%	34%
O=c1c(SSc2coc3ccccc3c2=O)coc2ccccc12	22%	99% (active)	94.4% (active)	27%	96% (active)	96.3% (active)	27%	98% (active)	87.5% (active)	42%	94% (active)	91.3% (active)	13%	94% (active)	71.9% (active)	17%	97% (active)	93.5% (active)
C=C(C)COc1cc(NC(=S)OC(C)C)ccc1Cl	16%	90% (active)	51.8%	16%	93% (active)	83.8% (active)	8%	88% (active)	90.1% (active)	6%	86% (active)	88.2% (active)	20%	93% (active)	88.3% (active)	12%	92% (active)	83.6% (active)
CCN(CC)CCOc1ccc(/C(C#N)=C/c2ccc3ccccc3c2)cc1	38%	99% (active)	99.5% (active)	30%	99% (active)	99.5% (active)	73% (active)	100% (active)	99.2% (active)	28%	99% (active)	99.5% (active)	53%	99% (active)	99.4% (active)	35%	99% (active)	99.2% (active)

— PubChem BioAssay (NCI)
